Source: PubChem BioAssay
3T3 cytotox: kills NIH 3T3 cells; NIH 3T3 viability, CellTiter-Glo ATP luminescence, 48-72 h; Potency, µM (highest dose often 96.7 µM), for inactives: at the top dose activity change, negative = cytotoxicity, hits mostly inhibitors; 94,000 compounds, 4.3% hits; AID 1345082; note: nearly all actives have a fitted effect of over 55% in size
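Viability of NIH 3T3 cells after 48 or 72 hr compound treatment at 37 °C was assessed by CellTiter-Glo, with luminescence imaged following a 10 min room-temperature step.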
FLuc inh: inhibitors of firefly (Photinus pyralis) luciferase; P08659; AID 1347043; purified P. pyralis luciferase, luminescence, biochemical; 76,000 compounds, 2.5% hits; Potency, µM (titrated, usually from 115 µM), usual class: inhibitors; note: nearly all actives have a fitted effect of over 65% in size
Target sequence (P08659 whole entry, looked up): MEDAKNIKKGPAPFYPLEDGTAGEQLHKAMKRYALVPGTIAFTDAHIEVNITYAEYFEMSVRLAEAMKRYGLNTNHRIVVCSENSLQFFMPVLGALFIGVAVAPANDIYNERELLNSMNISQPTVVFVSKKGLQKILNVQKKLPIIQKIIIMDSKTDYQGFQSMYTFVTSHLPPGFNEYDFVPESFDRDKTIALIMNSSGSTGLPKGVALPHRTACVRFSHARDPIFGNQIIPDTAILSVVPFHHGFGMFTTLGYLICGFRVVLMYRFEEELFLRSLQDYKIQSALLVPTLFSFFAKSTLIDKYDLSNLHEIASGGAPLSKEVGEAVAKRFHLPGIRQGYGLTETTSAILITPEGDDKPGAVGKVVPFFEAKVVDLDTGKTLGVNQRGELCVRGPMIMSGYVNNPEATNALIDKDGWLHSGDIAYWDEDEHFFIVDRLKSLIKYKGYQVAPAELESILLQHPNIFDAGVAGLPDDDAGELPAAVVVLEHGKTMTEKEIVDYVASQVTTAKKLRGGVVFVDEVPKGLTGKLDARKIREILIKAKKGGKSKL
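Cell-free enzyme assay, 10nM P. pyralis luciferase, luciferin and ATP each at 10uM. Inhibition profiled over a 6-point titration, read as luminescence.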
HEK293 tox: kills HEK 293 cells; AID 1345083; 94,000 compounds, 6.6% hits; Potency, µM (highest dose often 115 µM), for the others: at the top dose activity change, negative = cytotoxicity, usual class: inhibitors; HEK 293 viability, ATP luminescence (CellTiter-Glo), 48-72 h; note: nearly all actives have a fitted effect of over 60% in size
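Cells seeded first (HEK 293, 250 cells/well), then compound added by pintool. Incubation ran 48 or 72 hr at 37 degree Celsius. CellTiter-Glo was added and luminescence imaged after 10 min at room temperature.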
GPT2 inhibitor: GPT2 alanine aminotransferase inhibition; Q8TD30; Recombinant GPT2, coupled pyruvate oxidase/HRP Amplex Red fluorescence; Potency, µM (top dose mostly 57.7 µM), for the others: at the top dose activity change, negative = inhibition, actives largely listed as inhibitors; 100,000 compounds, 0.25% hits; note: nearly all actives have a fitted effect of over 60% in size
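GPT2 10ng/uL, a-KG 250uM, L-Ala 2mM, HEPES pH7.5 + 0.0001% Tween; 30 min RT. Then Amplex mix (PO/HRP/ThPP), 30 min RT dark, fluorescence. AOA 50uM used as positive control.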
hNpr1 antagonist: antagonists of human natriuretic peptide receptor Npr1; Potency, µM (top dose mostly 46.3 µM), for the others: top-dose activity change, negative = inhibition, actives largely listed as inhibitors; HEK293 hNpr1 GloSensor cGMP, ANP-stimulated luminescence; 76,000 compounds, 1.6% hits; P16066; calls by dose curve; note: nearly all actives have a fitted effect of over 60% in size
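Compound pre-incubated 30 min at room temperature on GloSensor-loaded HEK293 cells stably carrying hNpr1 and the pGS-40F cGMP biosensor. Stimulation uses hNppA at 0.1 nM final; luminescence is taken at baseline and 20 min post-agonist.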
* hit, by the source's call; i = inactive; ? = inconclusive; · = no result given; [ ] = dose if it differs, or a comment. Hits are enriched below; roughly 10% of the tested compounds scored in any of these assays. Unless noted, calls come from the whole dose curve; as a rule, active = well fitted curve in the direction sought with a large enough effect; inconclusive = small, poorly fitted or top-dose-only effect, or another doubt; inactive = no such curve, though single readings can be large; an effect the other way counts as inactive or inconclusive. % is set by controls: 0 for no effect and ±100 for the full control effect; potency is the fitted concentration of half-maximal effect.

SMILES	3T3 cytotox	FLuc inh	HEK293 tox	GPT2 inhibitor	hNpr1 antagonist
Cn1ncc2c(C(=O)NCCc3ccc(F)cc3)cc(-c3ccccc3)nc21	-15%	·	-9%	-25%	·
COc1ncc(-c2cc(C(=O)NCc3cccnc3)c3c(c2)N(C)CCO3)cn1	45µM*	i	-12%[172 µM]	i	-6%[70.6 µM]
COC[C@@H]1CN(Cc2cnn(C)c2)C[C@H]1c1ccncc1	5%	i	i	i	7%
O=C(c1cccc(Cl)c1)N1CCC(Cc2nc(-c3cnccn3)no2)CC1	?	i	-11%	-2%	-2%
COc1ccc(CC(=O)N[C@H]2C[C@@H](c3nc(-c4ccc(OC(F)(F)F)cc4)no3)N(C)C2)cc1	?	i	35µM*	?	?
COc1cc(C(CO)C(OC2OC(CO)C(O)C(O)C2O)c2ccc(O)c(OC)c2)ccc1O (centres undefined)	·	·	·	3%[27.3 µM]	·
CC(C)NC(=O)c1ccccc1OCC1CCCN(Cc2ccc(F)cc2)C1 (centres undefined)	?	i	40µM*	-6%	4%
CCOc1ccccc1NC(=O)N1CCC(c2cc(-c3cccc(OC)c3)n[nH]2)CC1	35µM*	i	?	4%	-23%
Cc1c(C(C)NC(=O)c2ccccc2-c2ncn[nH]2)cnn1-c1ccccn1 (centres undefined)	3%	i	-1%	-1%	6%
CN1CCN(c2ccc(-c3cc4c(ccn4C)c(C(=O)NCc4cccnc4)n3)cc2)CC1	?	?	28µM*	2%	-4%
Cc1ccccc1NC(=O)c1cnc2c(c1)N(C(=O)CCc1ccccc1)CCC2	-21%[138 µM]	i	100µM*	-12%[88.5 µM]	?
CCNc1ncnc2sc3c(c12)CCN(C(=O)NCCOC)C3	-12%	i	9%	i	-12%
N#Cc1cccc(CN2CCOC[C@H]2c2ncc(-c3ccc(C(F)(F)F)cc3)[nH]2)c1	?	i	89µM*	-9%[88.5 µM]	?
Cc1cnc(CN2CC3(CCCN(C(=O)c4cscn4)C3)CCC2=O)cn1 (centres undefined)	-7%	i	-2%	-9%[11.5 µM]	3%
O=C(CCC[C@@H]1[C@H]2CCCN3CCC[C@@H](CN1C(=O)Cc1ccc(F)cc1)[C@@H]23)N1CCOCC1	i	i	16%	i	-2%
COC(=O)c1ccc(CNC(=O)CC2c3cccnc3C(=O)N2c2c(Cl)cccc2Cl)cc1 (centres undefined)	?	·	?	-1%[27.3 µM]	·
COc1ccc(-c2n[nH]c3c2CC(=O)N(Cc2ccccn2)C3)cc1F	?	i	?	4%[88.5 µM]	0%[70.6 µM]
CCNC(=O)N(C1CC1)C1CCOC2(CCN(C(=O)CCCc3ccccc3)CC2)C1 (centres undefined)	?	?	-20%	-8%	-23%
COc1ccc(C)cc1NC(=O)N1CCCC1c1nncn1C1CCCC1 (centres undefined)	32µM*	i	6%	-26%	-2%
Cc1ccc(-c2ncc(NC(=O)c3cc(F)ccc3F)cn2)cc1	2%	?	2%	-14%	-12%
O=C1NC(=NC2CCCC2)C2(CCCN(Cc3ccc(F)cc3)C2)N1c1cccnc1 (centres undefined)	16µM*	·	-24%	4%	·
O=C(Cc1ccc(C(F)(F)F)cc1)NC1CCN(Cc2ccc(-c3ccsc3)cc2)C1 (centres undefined)	?	·	35µM*	-4%	·
CCOc1ccc(S(=O)(=O)N2CCC(C3CCN(C(C)=O)CC3)C2)cc1 (centres undefined)	?	i	?	-3%	-19%
COc1cccc(-c2ccc(C(=O)N3CCC(NC(=O)c4ccccc4Cl)CC3)cc2)c1	?	·	40µM*	-5%	·
CC1CCCCN1CCCNC(=O)c1cc2c(s1)CN(C1CCCC1)C2 (centres undefined)	?	?	79µM*	i	-4%
CC(=O)N1CCN(C(=O)c2cc(CC(C)C)[nH]c(=O)n2)CC(O)C1 (centres undefined)	-19%	i	-21%	2%	3%
COc1ccc(N2CC(c3noc(-c4ccc(C(C)(C)C)cc4)n3)CC2=O)cc1OC (centres undefined)	?	?	40µM*	-5%	?
